Source: PubChem BioAssay AID1159580 (chemical genetic matrix, 2015)
Values joined by “and” are separate entries in the source; they are usually repeats but may differ in a detail not shown here. Equal entries are not always repeated. The campaign covered roughly 5,500 compounds. About 2,000 (36%) were called active. Roughly 18% stayed inconclusive and do not appear here. Cut-off read from the data, not from the text of the source: active = normalized growth mostly below about 0.91 (no sharp cut-off); inconclusive = no clear call, values can overlap the other calls; inactive = mostly above about 0.92. The list shows a part of the results.

Experiment: chemical genetic growth profiling, strain panel (AID 1159580);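 note: tested at 20 µM; growth read once vehicle control cultures reached saturation at 30 °C; 1 = growth at the plate median or of vehicle wells; lower values mean less growth of the strain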
Conditions: S. cerevisiae deletion strains, growth OD
[1] = locus YGR078C, strain PAC10, stronger effect = lower value
[2] = locus YGR229C, strain SMI1, stronger effect = lower value
[3] = locus YJR075W, strain HOC1, stronger effect = lower value
[4] = locus YAL013W, strain DEP1, stronger effect = lower value
[5] = locus YBR229C, strain ROT2, stronger effect = lower value
[6] = locus YDL101C, strain DUN1, stronger effect = lower value
[7] = locus YDR150W, strain NUM1, stronger effect = lower value
[8] = locus YEL061C, strain CIN8, stronger effect = lower value
[9] = locus YHR030C, strain SLT2, stronger effect = lower value
[10] = locus YJR043C, strain POL32, stronger effect = lower value
[11] = locus YLR039C, strain RIC1, stronger effect = lower value
[12] = locus YLR262C, strain YPT6, stronger effect = lower value
[13] = locus YMR263W, strain SAP30, stronger effect = lower value
[14] = locus YPL055C, strain LGE1, stronger effect = lower value
[15] = locus YPL241C, strain CIN2, stronger effect = lower value

Measured: normalized growth

NC1C=CC=C(C(=O)O)C1 (stereo not given)
inactive: locus YAL040C, strain CLN3, stronger effect = lower value 0.969 | locus YCL061C, strain MRC1 (second series), stronger effect = lower value 0.989 | locus YER002W, strain NOP16, stronger effect = lower value 0.992 | [1] 1 | [2] 0.999 | [3] 0.994 | locus YNL175C, strain NOP13, stronger effect = lower value 0.995 | locus YNL197C, strain WHI3, stronger effect = lower value 0.979 | locus YNL224C, strain SQS1, stronger effect = lower value 1 | locus YOR083W, strain WHI5 (second series), stronger effect = lower value 0.986

Fc1cc2n[nH]nc2cc1Cl
inactive: [4] 1 | [5] 0.989 | [6] 0.97 | [7] 0.919 | [8] 0.992 | [1] 0.972 | [9] 0.977 | locus YHR087W, strain rtc3, stronger effect = lower value 0.997 | [10] 0.997 | [3] 0.958 | [11] 1.06 | locus YLR058C, strain SHM2 (second series), stronger effect = lower value 0.978 | locus YLR085C, strain ARP6, stronger effect = lower value 0.94 | [12] 1.06 | locus YML094W, strain GIM5, stronger effect = lower value 0.979 | locus YMR219W, strain ESC1, stronger effect = lower value 0.985 | [13] 0.931 | locus YNL153C, strain GIM3, stronger effect = lower value 0.995 | locus YNL298W, strain CLA4 (second series), stronger effect = lower value 0.977 | locus YNL322C, strain KRE1, stronger effect = lower value 0.974 | locus YNR030W, strain Alg12, stronger effect = lower value 0.993 | [14] 0.931 | [15] 0.978 | locus YPR135W, strain CTF4, stronger effect = lower value 0.945

CC(=O)O[C@H]1C[C@@H](OC(C)=O)C(C)(C)C2C[C@@H](OC(C)=O)[C@@]3(C)C4=CC(=O)O[C@@H](c5ccoc5)[C@]4(C)CCC3[C@]21C (stereo not given in full)
inactive: [4] 1.01 | locus YAL021C, strain ccr4, stronger effect = lower value 1.02 | locus YAL026C, strain drs2, stronger effect = lower value 1 | locus YAL030W, strain snc1, stronger effect = lower value 0.998 | locus YBL061C, strain skt5, stronger effect = lower value 0.997 | locus YBR009C, strain hhf1, stronger effect = lower value 0.99 | locus YBR021W, strain FUR4, stronger effect = lower value 0.993 | locus YBR023C, strain chs3, stronger effect = lower value 0.982 | locus YBR171W, strain sec66, stronger effect = lower value 1 | [5] 1 | locus YBR231C, strain swc5, stronger effect = lower value 0.989 | locus YBR279W, strain paf1, stronger effect = lower value 1 | locus YCL011C, strain gbp2, stronger effect = lower value 1 | locus YCL016C, strain dcc1, stronger effect = lower value 0.997 | locus YCL029C, strain bik1, stronger effect = lower value 1 | locus YCL061C, strain MRC1, stronger effect = lower value 0.994 | locus YCL069W, strain vba3, stronger effect = lower value 1.01 | locus YCR088W, strain abp1, stronger effect = lower value 0.999 | locus YDL005C, strain med2, stronger effect = lower value 0.989 | locus YDL035C, strain GPR1, stronger effect = lower value 1.01 | locus YDL040C, strain nat1, stronger effect = lower value 0.983 | locus YDL074C, strain BRE1, stronger effect = lower value 0.993 | [6] 1 | locus YDL185W, strain tfp1, stronger effect = lower value 1.01 | locus YDL192W, strain arf1, stronger effect = lower value 1 | locus YDR001C, strain nth1, stronger effect = lower value 1 | locus YDR069C, strain doa4, stronger effect = lower value 0.983 | locus YDR101C, strain arx1, stronger effect = lower value 1 | locus YDR137W, strain rgp1, stronger effect = lower value 0.998 | [7] 1.01 | locus YDR159W, strain sac3, stronger effect = lower value 0.968 | locus YDR162C, strain NBP2, stronger effect = lower value 1.03 | locus YDR195W, strain ref2 0.961 | locus YDR297W, strain sur2, stronger effect = lower value 1 | locus YDR318W, strain mcm21, stronger effect = lower value 1 | locus YDR334W, strain swr1, stronger effect = lower value 0.997 | locus YDR335W, strain msn5, stronger effect = lower value 1 | locus YDR388W, stronger effect = lower value 0.999 | locus YDR392W, strain spt3, stronger effect = lower value 0.963 | locus YDR502C, strain sam2, stronger effect = lower value 0.98 | locus YEL003W, strain gim4, stronger effect = lower value 1.01 | locus YEL037C, strain rad23, stronger effect = lower value 1.02 | locus YEL061C, strain CIN8 (second series), stronger effect = lower value 1 | [8] 0.997 | locus YER015W, strain faa2, stronger effect = lower value 0.998 | locus YER016W, strain bim1, stronger effect = lower value 0.991 | locus YER110C, stronger effect = lower value 0.997 | locus YER111C, strain swi4, stronger effect = lower value 1 | locus YER155C, strain BEM2 (second series), stronger effect = lower value 0.975 | locus YER155C, strain BEM2, stronger effect = lower value 0.995 | locus YER167W, strain BCK2, stronger effect = lower value 1.01 | locus YFR010W, strain ubp6, stronger effect = lower value 1.01 | locus YGL078C, strain dbp3, stronger effect = lower value 1.01 | locus YGL086W, strain mad1, stronger effect = lower value 0.985 | locus YGL167C, strain pmr1, stronger effect = lower value 0.996 | locus YGL173C, strain kem1, stronger effect = lower value 1 | locus YGL227W, strain vid30, stronger effect = lower value 0.998 | locus YGL240W, strain doc1, stronger effect = lower value 0.973 | locus YGL248W, strain PDE1, stronger effect = lower value 1 | locus YGL253W, strain hxk2, stronger effect = lower value 1.01 | [1] 1.01 | locus YGR135W, strain pre9, stronger effect = lower value 0.992 | [2] 1.05 | locus YGR252W, strain gcn5, stronger effect = lower value 0.922 | locus YHR013C, strain ard1, stronger effect = lower value 0.987 | locus YHR027C, strain rpn1, stronger effect = lower value 0.994 | [9] 1.01 and 0.97 | locus YHR079C, strain IRE1 (second series), stronger effect = lower value 1 | locus YHR079C, strain IRE1, stronger effect = lower value 0.982 | locus YHR094C, strain hxt1, stronger effect = lower value 1 | locus YHR129C, strain ARP1, stronger effect = lower value 1.01 | locus YHR142W, strain chs7, stronger effect = lower value 1.03 | locus YHR200W, strain rpn10, stronger effect = lower value 0.993 | locus YIL066C, strain RNR3, stronger effect = lower value 1.01 | locus YIL073C, strain SPO22, stronger effect = lower value 1.03 | locus YIL125W, strain kgd1, stronger effect = lower value 0.995 | locus YIR030C, strain dcg1, stronger effect = lower value 0.998 | locus YJL092W, strain hpr5, stronger effect = lower value 1.01 | locus YJL095W, strain BCK1 (second series), stronger effect = lower value 1 | locus YJL095W, strain BCK1, stronger effect = lower value 1.01 and 0.953 | locus YJL115W, strain asf1, stronger effect = lower value 0.999 | locus YJL129C, strain trk1, stronger effect = lower value 1.01 | locus YJL134W, strain LCB3, stronger effect = lower value 1.01 | locus YJL154C, strain vps35, stronger effect = lower value 0.999 | locus YJL164C, strain tpk1, stronger effect = lower value 1 | locus YJL166W, strain qcr8, stronger effect = lower value 0.994 | locus YJL168C, strain set2, stronger effect = lower value 0.994 | locus YJL187C, strain SWE1 (second series), stronger effect = lower value 1.01 | locus YJL187C, strain SWE1, stronger effect = lower value 0.997 | [10] 1.01 | locus YJR066W, strain TOR1, stronger effect = lower value 0.941 | locus YKL009W, strain mrt4, stronger effect = lower value 0.99 | locus YKL068W, stronger effect = lower value 1.01 | locus YKL085W, strain MDH1 (second series), stronger effect = lower value 0.991 | locus YKL085W, strain MDH1, stronger effect = lower value 0.991 | locus YKL160W, strain elf1, stronger effect = lower value 0.995 | locus YKR001C, strain vps1, stronger effect = lower value 0.992 | locus YKR026C, strain gcn3, stronger effect = lower value 1.01 | locus YKR091W, strain srl3, stronger effect = lower value 1 | locus YLL001W, strain dnm1, stronger effect = lower value 1.02 | locus YLL026W, stronger effect = lower value 0.998 | locus YLL041C, strain sdh2, stronger effect = lower value 1 | locus YLR027C, strain aat2, stronger effect = lower value 0.982 | [11] 1.05 | locus YLR058C, strain SHM2, stronger effect = lower value 1.01 | locus YLR102C, strain apc9, stronger effect = lower value 0.989 | locus YLR113W, strain HOG1, stronger effect = lower value 1.03 | locus YLR221C, strain rsa3, stronger effect = lower value 0.989 | locus YLR258W, strain gsy2, stronger effect = lower value 0.978 | locus YLR262C, strain YPT6 (second series), stronger effect = lower value 0.983 | [12] 1.09 | locus YLR268W, strain sec22, stronger effect = lower value 1.01 | locus YLR320W, strain mms22, stronger effect = lower value 0.977 | locus YLR330W, strain CHS5, stronger effect = lower value 1.01 | locus YLR342W, strain FKS1, stronger effect = lower value 0.991 | locus YLR357W, strain rsc2, stronger effect = lower value 0.994 | locus YLR370C, strain arc18, stronger effect = lower value 1 | locus YLR371W, strain rom2, stronger effect = lower value 0.995 | locus YLR384C, strain iki3, stronger effect = lower value 0.977 | locus YLR418C, strain cdc73, stronger effect = lower value 0.973 | locus YML016C, strain PPZ1, stronger effect = lower value 1 | locus YML032C, strain rad52, stronger effect = lower value 1 | locus YML120C, strain ndi1, stronger effect = lower value 1 | locus YML124C, strain tub3, stronger effect = lower value 0.998 | locus YMR058W, strain fet3, stronger effect = lower value 1.02 | locus YMR078C, strain ctf18, stronger effect = lower value 0.989 | locus YMR125W, strain sto1, stronger effect = lower value 0.998 | locus YMR129W, stronger effect = lower value 1.01 | locus YMR205C, strain PFK2, stronger effect = lower value 1.01 | locus YMR223W, strain ubp8, stronger effect = lower value 0.988 | locus YMR231W, strain pep5, stronger effect = lower value 0.962 | [13] 1.01 | locus YMR307W, strain GAS1, stronger effect = lower value 1.05 | locus YNL067W, strain RPL9B, stronger effect = lower value 1.01 | locus YNL071W, strain lat1, stronger effect = lower value 1.01 | locus YNL183C, strain NPR1, stronger effect = lower value 0.961 | locus YNL209W, strain ssb2, stronger effect = lower value 0.992 | locus YNL233W, strain BNI4, stronger effect = lower value 1.02 | locus YNL248C, strain rpa49, stronger effect = lower value 1 | locus YNL250W, strain rad50, stronger effect = lower value 1.01 | locus YNL271C, strain bni1, stronger effect = lower value 1 | locus YNL298W, strain CLA4, stronger effect = lower value 0.995 | locus YNL307C, strain MCK1, stronger effect = lower value 0.995 | locus YNL322C, strain KRE1 (second series), stronger effect = lower value 0.992 | locus YNR049C, strain mso1, stronger effect = lower value 1 | locus YNR052C, strain pop2, stronger effect = lower value 0.995 | locus YOL006C, strain TOP1, stronger effect = lower value 1 | locus YOL012C, strain htz1 0.751 | locus YOL147C, strain pex11, stronger effect = lower value 0.996 | locus YOR001W, strain rrp6, stronger effect = lower value 0.979 | locus YOR061W, strain CKA2, stronger effect = lower value 1 | locus YOR069W, strain VPS5, stronger effect = lower value 0.999 | locus YOR070C, strain gyp1, stronger effect = lower value 1.01 | locus YOR080W, strain dia2, stronger effect = lower value 0.981 | locus YOR083W, strain WHI5, stronger effect = lower value 1.01 | locus YOR106W, strain vam3, stronger effect = lower value 1 | locus YOR136W, strain idh2, stronger effect = lower value 0.991 | locus YOR144C, strain elg1, stronger effect = lower value 0.99 | locus YOR184W, strain ser1, stronger effect = lower value 0.999 | locus YOR231W, strain MKK1, stronger effect = lower value 0.978 | locus YOR265W, strain rbl2, stronger effect = lower value 0.993 | locus YOR270C, strain vph1, stronger effect = lower value 1.04 | locus YOR290C, strain snf2, stronger effect = lower value 1 | locus YOR316C, strain cot1, stronger effect = lower value 1 | locus YPL051W, strain arl3, stronger effect = lower value 0.977 | [14] 1.01 | locus YPL078C, strain atp4, stronger effect = lower value 1 | locus YPL106C, strain sse1, stronger effect = lower value 0.975 | locus YPL240C, strain hsp82, stronger effect = lower value 0.997 | [15] 1.01 | locus YPL256C, strain CLN2, stronger effect = lower value 0.957 | locus YPR119W, strain clb2, stronger effect = lower value 0.995 | locus YPR141C, strain kar3, stronger effect = lower value 1.01 | locus YPR163C, strain tif3, stronger effect = lower value 1 | locus YPR167C, strain met16, stronger effect = lower value 0.995 | strain wtn01, stronger effect = lower value 0.993
